# Results filed as inconclusive are left out. Activity calls are given as the source filed them. Calls follow the shape of the dose curve; as a rule, active = well fitted curve in the direction sought with a large enough effect; inconclusive = small, poorly fitted or top-dose-only effect, or effect the other way, or another doubt; inactive = no such curve, though single readings can be large or run the other way.
# Experiment: qHTS Assay for Identifying a Potential Treatment of Ataxia-Telangiectasia: Secondary assay (no NCS) SAR for Probe
# Excerpt: NIH Chemical Genomics Center [NCGC] NIH Molecular Libraries Probe Centers Network [MLPCN] MLPCN Grant: MH089030-01 Assay Submitter (PI): Wei Zheng and Yosef Shiloh Ataxia-telangiectasia (A-T) is a devastating and progressive disease for which, there is no cure. Although A-T is a multisystem disease, it is stereotyped characterized by its neurological symptoms such as truncal ataxia, due to cerebellar cortical degeneration of the Purkinje and granule cells. Other symptoms of A-T are telangiectasias (dilated blood vessels), primary immunodeficiency, marked sensitivity to ionizing radiation (IR), chromosomal instability and predisposition to cancer. The underlying genetic cause of A-T is null mutations in the ATM (A-T mutated) gene. ATM is a nuclear serine/threonine kinase that functions as a master regulator of the cellular responses to double strand breaks (DSBs) in the DNA. Upon activation by DSBs, ATM phosphorylates a plethora of downstream targets, including KAP-1 on Ser82452. […] To screen for small molecules that will compensate for the loss of ATM in cells derived from A-T patients, we monitored KAP-1 phosphorylation as a readout for ATM-like activity using an AlphaLISA assay. […]
# qHTS Assay Protocol: Step,Parameter,Value,Description 1. […] Readout, EnVision, EnVision plate reader. […] EnVision protocol for 1536-well AlphaScreen read (30ms excitation, 100ms read), about 10 min/plate.
smiles,measurement,value
CC(=O)c1c(O)c(C)c(O)c(Cc2c(O)c3c(c(C(=O)/C=C/c4ccccc4)c2O)OC(C)(C)C=C3)c1O,outcome,inactive

# Source: PubChem BioAssay AID504361 (National Center for Advancing Translational Sciences (NCATS), 2011)
